Tau fluor cs = counter-screen for tau fibril formation inhibitors | hit rate 0.93% among 280,000 | tau K18 P301L Alexa594 fluorescence, heparin fibrillization | Potency, µM (titrated, usually from 57.7 µM) | AID 1463; also: nearly all actives have a fitted effect of over 55% in size
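Human tau K18 P301L (15 uM unlabeled, 0.24 uM Alexa 594-labeled) in 100 mM sodium acetate pH 7 with 20 uM heparin, 6 hr at 37 C. ThT 30 uM added, 1 hr ambient; Alexa 594 FP and total fluorescence read at 555/632 nm.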
USP1-UAF1 inh = USP1/UAF1 (human) deubiquitinase inhibition; Potency, µM (top dose mostly 57.1 µM), actives largely listed as inhibitors; AID 743255; recombinant USP1/UAF1, Ub-Rhodamine cleavage fluorescence; hit rate 0.23% among 390,000; O94782; also: nearly all actives have a fitted effect of over 60% in size
Target sequence (O94782 whole entry, looked up): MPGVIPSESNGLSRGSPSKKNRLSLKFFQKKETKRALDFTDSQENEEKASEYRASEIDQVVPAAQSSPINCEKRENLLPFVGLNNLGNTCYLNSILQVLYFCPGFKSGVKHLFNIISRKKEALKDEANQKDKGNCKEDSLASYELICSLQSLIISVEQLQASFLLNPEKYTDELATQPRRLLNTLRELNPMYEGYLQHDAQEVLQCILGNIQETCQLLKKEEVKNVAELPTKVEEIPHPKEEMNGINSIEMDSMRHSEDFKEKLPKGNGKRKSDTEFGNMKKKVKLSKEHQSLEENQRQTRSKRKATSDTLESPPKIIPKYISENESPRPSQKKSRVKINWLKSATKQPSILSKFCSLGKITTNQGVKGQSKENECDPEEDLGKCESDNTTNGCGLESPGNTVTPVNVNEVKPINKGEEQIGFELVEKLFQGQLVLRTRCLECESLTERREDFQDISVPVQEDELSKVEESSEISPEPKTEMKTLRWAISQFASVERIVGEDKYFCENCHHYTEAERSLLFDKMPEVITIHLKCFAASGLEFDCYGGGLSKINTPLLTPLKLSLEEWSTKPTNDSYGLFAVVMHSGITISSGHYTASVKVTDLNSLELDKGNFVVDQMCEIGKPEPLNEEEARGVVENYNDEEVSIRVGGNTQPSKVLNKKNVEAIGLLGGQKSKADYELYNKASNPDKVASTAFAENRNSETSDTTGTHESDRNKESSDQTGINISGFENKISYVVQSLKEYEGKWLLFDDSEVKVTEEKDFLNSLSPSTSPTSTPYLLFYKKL
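High-throughput fluorogenic screen: 1nM USP1/UAF1 complex, Ub-Rho substrate 150nM final, 50mM HEPES pH 7.8 with 0.5mM EDTA, 0.1 mg/ml BSA, 1mM TCEP and 0.01% Tween-20.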
Tau ThT inhib = tau fibrillization inhibition (ThT binding) | P10636 | recombinant tau K18 P301L (four-repeat tau fragment), heparin-induced fibrillization, ThT fluorescence | Potency, µM (titrated, usually from 57.4 µM), hits mostly inhibitors | hit rate 2.1% among 270,000; also: nearly all actives have a fitted effect of over 55% in size
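K18 P301L tau (15 uM + 0.24 uM Alexa 594-tagged), heparin 20 uM, NaOAc pH 7, 6 h 37 C; ThT 30 uM, 1 h RT, ex 450/em 510 nm.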
Tau FP inhib = inhibitors of human tau fibril formation; Potency, µM (doses to about 57.7 µM), hits mostly inhibitors; hit rate 0.39% among 280,000; P10636; K18 P301L tau heparin fibrillization, Alexa594 FP, 6 h; also: nearly all actives have a fitted effect of over 55% in size
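Quantitative HTS format: compounds meet 15 uM recombinant K18 P301L tau and Alexa 594-tau tracer in 100 mM sodium acetate pH 7; 20 uM heparin triggers fibrillization at 37 C over 6 hr; FP gives the signal.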
Coupling enz = inhibits coupling enzyme system, counter-screen for aldolase hits; activity change, negative = inhibition, % at 58.2 µM, hits read low; coupling enzyme system counterscreen, AmpLite Red fluorescence; hit rate 0.67% among 290,000; in the data active = activity change below about -30%
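Counterscreen of the coupled detection system alone, without aldolase: glyceraldehyde-3-phosphate coupling enzymes plus AmpLite Red readout. Compounds at 57.5 uM final, 10 min RT preincubation, 20 min RT reaction, fluorescence 525/598 nm.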
Of the large screens only hits and unclear results are named; the others gave an inactive call; [ ] = remark or other dose. Compounds with a hit are over-represented: about 2.3% of the library has one in this group of screens. Unless noted, calls follow the shape of the dose curve; as a rule, active = well fitted curve in the direction sought with a large enough effect; inconclusive = small, poorly fitted or top-dose-only effect, or another doubt; inactive = no such curve, though single readings can be large; an effect the other way counts as inactive or inconclusive.

CCOc1ccc2nc(N=NC3=C(O)CC(C)(C)CC3=O)sc2c1	Tau ThT inhib 14µM
COc1cccc(-c2cc(=O)c3cc(NC(=O)c4cccnc4)ccc3[nH]2)c1	none (no result: USP1-UAF1 inh)
Cc1cccc(Oc2cc(NC(=O)c3ccccc3)cc([N+](=O)[O-])c2)c1	Tau fluor cs 7.08µM[quencher]
CC[n+]1ccc(/C=C/c2c[nH]c3ccccc23)cc1	USP1-UAF1 inh 28µM (no result: Tau fluor cs, Tau ThT inhib, Tau FP inhib)
O=C(CCNS(=O)(=O)c1ccc(Cl)cc1)N1CCN(c2ncccn2)CC1	none (no result: Tau fluor cs, Tau ThT inhib, Tau FP inhib, Coupling enz)
C/C(Cn1nnc([N+](=O)[O-])n1)=N\NC(=O)c1ccc(Cl)c(Cl)c1	Tau ThT inhib inconclusive, Coupling enz -43
CCOC(=O)c1cc(-c2ccc(F)cc2)n(CC(=O)NC2CCCCCC2)c1C	none (no result: Coupling enz)
N#C/C(=C/c1ccc(N2CCOCC2)o1)C(=O)NC1CCCCC1	USP1-UAF1 inh inconclusive, Tau ThT inhib inconclusive
FC(F)(F)c1cc(CCN2C(=S)NC[C@@H]2CC2CCCCC2)cc(C(F)(F)F)c1	USP1-UAF1 inh inconclusive
C=CCn1c(SCC)nc2sc3c(c2c1=O)CCc1ccccc1-3	none
COc1cc(/C=C/c2ccc3cccc([N+](=O)[O-])c3n2)ccc1OCC#N	Tau fluor cs inconclusive, Tau ThT inhib inconclusive
CCOc1cc(/C=C/c2ccc3cccc([N+](=O)[O-])c3n2)ccc1O	Tau fluor cs inconclusive, Tau ThT inhib 14µM
O=C(NN1C(=O)/C(=C/C=C/c2ccccc2)SC1=S)c1ccncc1	Tau fluor cs inconclusive, Tau ThT inhib 11µM
O=C(N/N=C\c1ccc(-c2ccccc2[N+](=O)[O-])o1)C1COc2ccccc2O1 (stereo not drawn)	Tau fluor cs inconclusive, Tau ThT inhib 12.6µM, Tau FP inhib inconclusive
COc1ccc2c(c1)C(c1ccccc1C)CC(=O)O2 (stereo not drawn)	Tau fluor cs inconclusive (no result: USP1-UAF1 inh)
O=C(/C=C/c1ccc(Cl)cc1)N1CCN(c2ccc(Cl)cc2[N+](=O)[O-])CC1	Tau ThT inhib 7.9µM
O=C(Nc1nccs1)c1cn(-c2ccccc2)nc1-c1ccncc1	none
NC(=O)[C@@H]1CCCNc2c(I)cc([N+](=O)[O-])cc2C(=O)N[C@@H](CCCN=C(N)N)C(=O)N[C@@H](CCCN=C(N)N)C(=O)N1	Tau fluor cs inconclusive, Tau ThT inhib 28µM (no result: USP1-UAF1 inh)
COC(=O)[C@H](COC(C)(C)C)NC(=O)O[C@H]1C(=O)c2cc(OC)ccc2O[C@@H]1c1ccc(OC)c(Br)c1	none (no result: USP1-UAF1 inh)
COc1ccc(N2CC(C(=O)NCCc3ccc(Cl)cc3)CC2=O)c(OC)c1 (stereo not drawn)	none (no result: Tau fluor cs, Tau ThT inhib, Tau FP inhib, Coupling enz)
CN(C)c1ccc(N=Cc2nc(-c3ccccc3)oc2OC(=O)c2cccc(Cl)c2)cc1	Tau fluor cs inconclusive, Tau ThT inhib 7.94µM, Tau FP inhib inconclusive
CC(C)NC(=O)CSc1nnc(-c2ccc(F)cc2)c2ccccc12	Tau ThT inhib inconclusive
Cn1cccc1/C=C1\CCC/C(=C\c2cccn2C)C1=O	Tau fluor cs inconclusive, USP1-UAF1 inh 22µM, Tau ThT inhib 5µM
O=C(O)Cn1c(C(=O)Nc2nc(-c3ccccc3Cl)cs2)cc2ccccc21	none (no result: Tau fluor cs, USP1-UAF1 inh, Tau ThT inhib, Tau FP inhib)
COc1cccc(-c2nn(-c3ccccc3)cc2C(=O)Nc2nccs2)c1	Tau fluor cs inconclusive, Tau FP inhib 28µM
CN(C)c1cc(N/N=C/c2ccc(Cl)cc2)nc(N(C)C)n1	Tau fluor cs inconclusive, USP1-UAF1 inh inconclusive, Tau ThT inhib 14µM
O=C1CC(SC(=Nc2ccccc2)Nc2ccccc2)C(=O)N1c1ccc(Cl)c(Cl)c1 (stereo not drawn)	Tau fluor cs inconclusive, Tau FP inhib 7.9µM
Cc1ccc(Cn2cc(/C=N/Nc3ccc([N+](=O)[O-])cn3)c3ccccc32)cc1	Tau fluor cs 11.2µM[quencher], Tau ThT inhib 10µM
COc1ccccc1N/C=C/c1onc(C)c1[N+](=O)[O-]	Tau ThT inhib inconclusive
O=C(N/N=C\c1ccc([N+](=O)[O-])o1)C1COc2ccccc2O1 (stereo not drawn)	Tau ThT inhib inconclusive
COc1cc(Nc2nc(SCc3ccccc3Cl)nc3ccccc23)cc(OC)c1	Tau fluor cs inconclusive, Tau ThT inhib inconclusive, Tau FP inhib 11µM (no result: Coupling enz)
CCOc1cc(Br)cc(C2NC(=O)c3c(sc4c3CCN(C)C4)N2)c1O (stereo not drawn)	Tau ThT inhib 15.8µM (no result: Coupling enz)
COc1ccc(Cl)cc1S(=O)(=O)N1CCN(C(=O)c2cc(-c3ccc(Br)cc3)n[nH]2)CC1	Tau FP inhib inconclusive (no result: Coupling enz)
CCCCC(CC)CNC(=O)C1CCC(CNS(=O)(=O)c2cccc3nsnc23)CC1 (stereo not drawn)	Tau ThT inhib inconclusive (no result: Coupling enz)
